Results as given in PubChem BioAssay (NCATS).
The source made the active and inactive calls. The call rests on the fitted dose curve; in most records, active means well fitted inhibition curve with a large enough effect; inconclusive means small, poorly fitted or top-dose-only effect; inactive means flat fitted curve, though single readings scatter.

These molecules were tested against Luciferin 4-monooxygenase (Photinus pyralis) (UniProt P08659) (assay: Primary firefly luciferase (FLuc) qHTS assay for identification of artifact compounds. (AID 1845220; further: nearly all actives have a fitted effect of over 60% in size)). Details: purified firefly luciferase, luminescence, 5 min; series mostly up to 54.1 µM; activity change, negative = inhibition: at the top concentration.
From the text: PI: Alexander Tropsha Ph.D.
UNC Eshelman School of Pharmacy
University of North Carolina, Chapel Hill, North Carolina
Hits from high-throughput screening (HTS) of chemical libraries are often false positives due to their interference with the assay detection technology. In response to this problem, we generated the largest publicly available library of chemical liabilities and developed a free webtool to predict HTS artifacts, both of which are described herein. More specifically, we generated, curated, and integrated HTS datasets for thiol reactivity, redox activity, and luciferase (firefly and nano) activity. Using these curated datasets, we developed and validated several Quantitative Structure-Interference Relationship (QSIR) models to predict nuisance behavior. […] These models were employed for virtual profiling of the National Center for Advancing Translational Science's (NCATS) in-house library, and 256 compounds for each assay were selected for the experimental validation of nuisance behavior. The BA for these external predictions ranged from 58 to 78% for compounds within the applicability domains of the models. […] The models developed in this study, along with aggregation models previously developed by our group (SCAM Detective) were implemented in "Liability Predictor," an online tool which may be used as part of chemical library design or for triaging HTS hits. Both the models and the curated datasets are publicly available at https://liability.mml.unc.edu/.
SEQUENCE No. (e.g., 1, 2, 3, etc.); […] (e.g., Cells, Incubation, Reagent, etc.); VALUE; DESCRIPTION.
1; Reagent; 3 uL; Luciferase substrate mixture.
2; Compounds and control; 16 nL; Kalypsis pin tool (Wako USA) equipped with a 1536-well pin head.
4; Reagent; 1 uL; Luciferase enzyme.
6; Detection; Luminescence, ViewLux microplate reader.
NOTES (numbers refer to Sequence numbers above)
1. 3 uL of luciferase substrate mixture containing D-luciferin and ATP (final concentrations of 10 uM and 10 uM, respectively) in assay buffer (10 mM Mg-acetate, 0.01% Tween-20, 0.05% bovine serum albumin, 50 mM Tris acetate, pH 7.6) was dispensed into all wells of a 1536-well assay plate (solid-bottom white plate; Greiner Bio One, Monroe, NC).
2. A Wako Pin-tool (Wako Automation, Richmond, VA) was used to transfer 16 nL of compounds (consisting of 7-plates in qHTS format, final concentration range 18.3 nM to 114 uM) or control PTC124 (final concentration range 1.22 nM to 40 uM).
3. 15 min. incubation at room temperature protected from light.
4. 1 uL of luciferase enzyme (final concentration 10 nM, Photinus pyralis luciferase) or buffer was dispensed for a final assay volume of 4 uL.
5. Plates were centrifuged (121xg, 15 seconds) and incubated for 5 minutes.
6. Samples were read for luminescence on a ViewLux CCD imager (PerkinElmer). Data were normalized to no-enzyme (0% activity) and no-inhibitor (DMSO; 100%) controls and the resulting percent inhibition data were fitted to a 4-parameter Hill equation using NCATS in-house software.
Potency means the concentration at half of the fitted maximal effect.

Row | Compound | outcome | activity change, negative = inhibition | Potency
1 | CCS(=O)(=O)N1CCN(c2ccc(Nc3ncc(C(N)=O)c(NC4CC4)n3)cc2)CC1 | inactive |  | 
2 | Cc1ccc(NC(=O)Nc2cc(C(F)(F)F)ccc2F)cc1Nc1ccc2c(c1)NC(=O)/C2=C\c1ccc[nH]1 | inactive |  | 
3 | Cc1ccc(S(=O)(=O)Nc2ccccc2N2CCCCC2)s1 | inactive |  | 
4 | CC(=O)NCC(=O)N1C2CCC1c1cc(Nc3ncc(C(F)(F)F)c(NC4CCC4)n3)ccc12 (stereo not given) |  | 1.06% (inactive) | 
5 | CC(=O)OC[C@]12[C@H](OC(C)=O)C(=O)[C@@H]3[C@@H](OC(C)=O)[C@@]14O[C@@]3(C)COC(=O)c1cccnc1[C@@H](C)[C@H](C)C(=O)O[C@@H]([C@H](O)[C@@H]2OC(C)=O)[C@]4(C)O |  | -0.289% [at 25.7 µM] (inactive) | 
6 | CC(=O)N[C@@H](CCCCN)C(=O)N(C)[C@@H](CC(C)C)C(=O)N[C@H](C(=O)N(C)[C@@H](Cc1ccccc1)C(=O)N[C@H](Cc1ccccc1)C(N)=O)C(C)C |  | 1.94% [at 6.45 µM] (inactive) | 
7 | Cc1cc(-c2cc(O)ccc2Cl)cc2nnc(Nc3ccc(OCCN4CCCC4)cc3)nc12 |  | -2.31% (inactive) | 
8 | O=C1NC(Cc2ccccc2)C(=O)N2CCCC12 (stereo not given) |  | 0.0131% (inactive) | 
9 | C=C(C(=O)O)[C@H]1C[C@]2(C)[C@@H](O)CC[C@]23O[C@H]1C[C@@H]3C |  | 0.512% (inactive) | 
10 | O=C(Nc1ccc(S(=O)(=O)C(F)(F)F)cc1)C1=CCN(c2ncccc2C(F)(F)F)CC1 |  | -4.97% (inactive) | 
11 | CC(C)=CCC(O)/C(C)=C/CO[C@@H]1O[C@H](CO)[C@@H](O)[C@H](O)[C@H]1O (stereo not given in full) |  | -7.9% (inactive) | 
12 | COc1ccc(-c2ccc3c(N4CCOCC4)nc(N4CC(C)OC(C)C4)nc3n2)cc1CO (stereo not given) |  | -5.91% (inactive) | 
13 | CNC(=O)c1ccccc1Nc1nc(Nc2ccc3c(c2OC)CCCC(N2CCN(CCO)CC2)C3)ncc1Cl (stereo not given) | inactive |  | 
14 | Cc1cc(C)c2c(N)c(C(=O)NCc3ccc(Cl)cc3)sc2n1 |  | -15.6% (inactive) | 
15 | COc1cc(/C=C/CO)cc(OC)c1O[C@@H]1O[C@H](CO[C@@H]2O[C@H](CO)[C@@H](O)[C@H](O)[C@H]2O)[C@@H](O)[C@H](O)[C@H]1O |  | 2.47% [at 25.7 µM] (inactive) | 
16 | COc1ccc2cc(C(C)C(=O)Oc3ccc(C(N)=S)cc3)ccc2c1 (stereo not given) |  | -5.32% (inactive) | 
17 | N#Cc1cc(F)cc(-c2nc(-c3ccccn3)no2)c1 |  |  | 7.57 µM (active)
18 | C=C1CCCC2(C)CC3(OC)OC(=O)C(C)=C3CC12 (stereo not given) |  | -2.78% (inactive) | 
19 | COCCOc1ccc(N2CCN(CCn3ncc4c3nc(N)n3nc(-c5ccco5)nc43)CC2)cc1 |  | -3.04% (inactive) | 
20 | C[C@]12C[C@@H](O)[C@@H]3C[C@@]1(O[C@@H]1O[C@H](CO)[C@@H](O)[C@H](O)[C@H]1O)[C@]3(COC(=O)c1ccccc1)C(=O)O2 |  | 1.81% [at 25.7 µM] (inactive) | 

Row | Compound | outcome | activity change, negative = inhibition | Potency
21 | COc1ccc([C@@]2(O)c3c(ccc(CC=C(C)C)c3O)NC(=O)[C@@H]2OC)cc1 |  | 3.27% (inactive) | 
22 | COc1ccc(N(C)c2nc(C)nc3ccccc23)cc1 | inactive |  | 
23 | CC1(C(=O)O)CCCC2(C)C3CCC4CC3(CCC12)CC4=O (stereo not given) |  | 0.989% (inactive) | 
24 | COc1ccc(C(=O)C2CCN(CC(=O)N(Cc3nc4c(c(=O)[nH]3)COCC4)CC3CC3)CC2)cc1 | inactive |  | 
25 | CSc1ccc(C(=O)N[C@@H]2CCCC[C@@H]2NC(=O)CNC(=O)c2cc(C(F)(F)F)ccc2NC(=O)NC(C)C)cc1 | inactive |  | 
26 | C=C1[C@H](OC(C)=O)[C@H]2[C@@H](OC(C)=O)[C@](C)(OC(C)=O)C[C@]2(OC(C)=O)C(=O)[C@H](C)/C=C/C(C)(C)C(=O)[C@H](OC(=O)C(C)C)[C@H]1OC(C)=O |  | -4.63% [at 25.7 µM] (inactive) | 
27 | C=C1CC[C@@H]2[C@@](C)(CO[C@@H]3O[C@H](CO)C(O)[C@H](O)C3O)[C@H](O)CC[C@@]2(C)[C@@H]1CC/C(C)=C/CO (stereo not given in full) |  | -1.11% [at 11.6 µM] (inactive) | 
28 | O=C(NCc1cccc(O)c1)c1cc2cc(F)ccc2[nH]1 |  | 4.91% (inactive) | 
29 | N#CC(c1ccnc(OCc2ccc(CN3CCOCC3)cc2)n1)c1nc2ccccc2s1 (stereo not given) |  |  | 0.426 µM (active)
30 | Cc1cc(NC(=O)Nc2ccc(F)c(F)c2)n(-c2ccccc2)n1 |  | -3.96% (inactive) | 
31 | CCN(CC)c1ccc2c(O)c(C=Nc3ccc(CC(=O)O)c(-c4c5c(nc6ccccc46)CCC(C(=O)NN)C5)c3)c(=O)oc2c1 (stereo not given) |  |  | 6.01 µM (active)
32 | CC(=O)O[C@@H]1[C@@H](CO)O[C@@](CO)(O[C@H]2O[C@H](COC(=O)/C=C/c3ccccc3)[C@@H](O)[C@H](O)[C@H]2O)[C@H]1O |  | 2% [at 25.7 µM] (inactive) | 
33 | CN(C)c1ccc2c(c1)OC(N)=C(C#N)C2c1cccc(C(F)(F)F)c1 (stereo not given) |  | 0.944% (inactive) | 
34 | COC(=O)C1=CO[C@@H](O[C@@H]2O[C@H](CO)[C@@H](O)[C@H](O)[C@H]2O)[C@@H]2C(CO)=CC[C@]12O |  | -0.85% [at 25.7 µM] (inactive) | 
35 | O=C(OCC1=CC(O)C2C=CO[C@@H](O[C@@H]3O[C@H](CO)[C@@H](O)[C@H](O)[C@H]3O)C12)c1ccccc1 (stereo not given in full) |  | 0.815% [at 25.7 µM] (inactive) | 
36 | Nc1ccc(-c2cccc3c(=O)cc(N4CCOCC4)oc23)cc1 | inactive |  | 
37 | C[C@@H]1O[C@@H](O[C@@H]2[C@@H](O)[C@H](O[C@H]3CC[C@@]4(C)C(CC[C@]5(C)C4CC=C4[C@@H]6CC(C)(C)CC[C@]6(C(=O)O[C@@H]6O[C@H](CO)[C@@H](O)[C@H](O)[C@H]6O)CC[C@]45C)C3(C)C)O[C@H](C(=O)O)[C@H]2O)[C@H](O)[C@H](O)[C@H]1O (stereo not given in full) |  | 0.705% [at 11.6 µM] (inactive) | 
38 | COc1ccc(-c2c(-c3cc(C(=O)O)ccn3)ncn2C)cc1 |  | -1.26% (inactive) | 
39 | CCCCOC(=O)NC(=O)C1c2ccccc2Oc2ccccc21 |  | -0.277% (inactive) | 
40 | C/C=C/C=C/C(O)=C1\C(O)=C(C)C(=O)[C@@]2(C)OC(=O)[C@@](C)(NC(=O)/C=C/C(=O)O)[C@@H]12 |  | -13% [at 25.7 µM] (inactive) | 
